# Measured values published in PubChem BioAssay (Tox21).
# Inconclusive results are not listed. Activity calls are given as the source filed them. Calls follow the shape of the full dose curve.
# Target: Peroxisome proliferator-activated receptor delta (Homo sapiens) (UniProt Q03181)
# Assay: qHTS assay to identify small molecule agonists of the peroxisome proliferator-activated receptor delta (PPARd) signaling pathway (AID 743212)
# Conditions: HEK293H PPARd-UAS-bla, beta-lactamase FRET ratio, 17 h; series mostly up to 62.6 µM; activation: at the top concentration
# Source text: U.S. Tox21 Program National Center for Advancing Translational Sciences [NCATS] NIH Chemical Genomics Center [NCGC] U.S. Environmental Protection Agency [EPA] National Institutes of Environmental Health Sciences [NIEHS] National Toxicology Program [NTP] U.S. Food and Drug Administration [FDA] Tox21 Assay Overview: The peroxisome proliferator-activated receptors (PPARs) are lipid-activated transcription factors of the nuclear receptor superfamily with three distinct subtypes namely PPAR alpha, PPAR delta (PPARd) and PPAR gamma. All these subtypes heterodimerizes with Retinoid X receptor (RXR) and have different physiological functions. […] To identify the compounds that activate PPAR-delta signaling, GeneBLAzer PPAR delta UAS-bla HEK293H cell line (Invitrogen, Carlsbad, CA, USA) containing a beta-lactamase reporter gene under the control of an Upstream Activator Sequence (UAS) was used to screen the Tox21 compound library.
# Tox21 Assay Protocol Summary: PPARd-bla cells were dispensed at 3000 cells/6uL/well in 1536-well black wall/clear bottom plates using a Multidrop Combi (Thermo Fisher Scientific, Waltham, MA) dispenser. After the assay plates were incubated at 37 C and 5% CO2 for 5 h, 23 nL of compounds dissolved in DMSO, positive controls or DMSO only was transferred to the assay plate by a Pintool station (Kalypsys, San Diego, CA). The assay plates were incubated at 37C for 17 h. After 1 uL of LiveBLAzerTM B/G FRET substrate was added using a Bioraptr Flying Reagent Dispenser (FRD) workstation (Beckman Coulter, Indianapolis, IN, USA), the plates were incubated at room temperature for 2 h, and fluorescence intensity was measured by an Envision plate reader (PerkinElmer, Shelton, CT).
# % is scaled to controls: 0 for no effect and ±100 for the full control effect.
# Chain of Peroxisome proliferator-activated receptor delta (Homo sapiens) (Q03181 whole entry, looked up): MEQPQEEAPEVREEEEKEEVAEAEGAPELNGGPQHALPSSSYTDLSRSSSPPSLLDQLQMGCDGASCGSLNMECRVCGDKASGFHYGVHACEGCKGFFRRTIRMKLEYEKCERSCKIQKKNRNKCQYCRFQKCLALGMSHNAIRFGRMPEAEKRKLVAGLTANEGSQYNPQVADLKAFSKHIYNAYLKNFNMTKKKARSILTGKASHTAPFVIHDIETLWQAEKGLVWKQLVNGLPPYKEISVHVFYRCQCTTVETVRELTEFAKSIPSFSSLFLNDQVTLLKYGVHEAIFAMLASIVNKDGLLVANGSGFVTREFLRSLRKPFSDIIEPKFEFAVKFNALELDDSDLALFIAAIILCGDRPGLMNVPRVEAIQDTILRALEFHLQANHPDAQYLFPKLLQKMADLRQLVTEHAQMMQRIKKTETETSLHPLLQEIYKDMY
SMILES,activation,Potency
Cc1cccc([N+](=O)[O-])c1C(=O)O,5.41% (inactive),–
CCCCN(CCO)CCCC,-4.93% [at 81.1 µM] (inactive),–
c1cnc2cc3c(cc2n1)C1CNCC3C1,3.36% (inactive),–
CCCCOCCOC(=O)c1ccccc1C(=O)OCCOCCCC,-3.95% (inactive),–
C/C=C/c1ccc(OCC)c(O)c1,2.3% (inactive),–
CCN1CCCC1CNC(=O)c1cc(S(=O)(=O)CC)c(N)cc1OC (stereo not given),-0.189% (inactive),–
CCN(CC)C(=O)Nc1ccc(OCC(O)CNC(C)(C)C)c(C(C)=O)c1 (stereo not given),-2.92% (inactive),–
C=C(C)C1CC=C(C)C(OC(C)=O)C1 (stereo not given),–,inactive
C#CC(C)(CC)OC(=O)c1ccccc1C(=O)O (stereo not given),1.15% (inactive),–
NC(N)=Nc1nc(CSCC/C(N)=N/S(N)(=O)=O)cs1,–,inactive
CO[Si](OC)(OC)c1ccccc1,15.9% (inactive),–
CN1C(=O)c2ccc([N+](=O)[O-])cc2C1=O,1.01% (inactive),–
CC(=O)OCCOCCOCCOC(C)=O,–,inactive
O=Cc1ccc(Cl)cc1,3.53% (inactive),–
Cc1scc2c1N(C(=O)CN1CCN(C)CC1)c1ccccc1NC2=O,-0.33% (inactive),–
CC(=O)Nc1ccc(C(=O)CCl)cc1,8.06% (inactive),–
O=S(=O)(O)c1ccc2nc(-c3ccccc3)[nH]c2c1,–,inactive
COc1ccc(Cc2cnc(N)nc2N)cc1OC,-0.121% (inactive),–
Cc1occc(=O)c1OC(=O)C(C)C,-2.97% (inactive),–
CCOC(=O)C(C)C(C)=O (stereo not given),-1.48% [at 81.1 µM] (inactive),–

SMILES,activation,Potency
CC[C@]1(O)C[C@@H]2CN(CCc3c([nH]c4ccccc34)[C@@](C(=O)OC)(c3cc4c(cc3OC)N(C)[C@H]3[C@@](O)(C(=O)OC)[C@H](OC(C)=O)[C@]5(CC)C=CCN6CC[C@]43[C@@H]65)C2)C1,-2.18% (inactive),–
CCCNC(C)C(=O)Nc1ccccc1C (stereo not given),1.78% (inactive),–
CCCC(=O)c1ccccc1,-2.07% (inactive),–
c1ccc2c(c1)CCCC2C1=NCCN1 (stereo not given),0.994% (inactive),–
CC(C)CCOC(=O)c1ccc(N(C)C)cc1,-0.441% (inactive),–
CCOc1ccc2c(c1)C(C)=CC(C)(C)N2,7.3% (inactive),–
COc1cc(C(=S)N2CCOCC2)ccc1O,-2.53% (inactive),–
O=C(Cl)c1cccc(C(=O)Cl)c1,–,inactive
OCCN1CCNCC1,–,inactive
C=CS(=O)(=O)O,1.73% [at 81.1 µM] (inactive),–
COC(=O)/C=C/c1ccccc1,3.69% (inactive),–
O=C(O)CP(=O)(O)O,0.078% (inactive),–
Cc1cccc2n[nH]nc12,–,inactive
CC1COC(=O)O1 (stereo not given),–,inactive
CC1=C(C=O)C(C)(C)CC=C1,-0.582% [at 81.1 µM] (inactive),–
COC(=O)c1cccc(C(=O)OC)c1,–,inactive
CNC1(C)C2CCC(C2)C1(C)C (stereo not given),1.41% (inactive),–
C=C(C)C(=O)O,–,inactive
CCC(=O)/C=C/C1C(C)=CCCC1(C)C (stereo not given),–,inactive
NNCCc1ccccc1,–,inactive
